In PubChem BioAssay AID1159580 (chemical genetic matrix, 2015):
Screen size: about 5,500 compounds; about 2,000 (36%) were called active. Roughly 18% stayed inconclusive and do not appear here. Rule as the data show it: active = normalized growth mostly below about 0.91 (no sharp cut-off); inconclusive = no clear call, values can overlap the other calls; inactive = mostly above about 0.92. This is one part of the list.

Assay: chemical genetic growth profiling, strain panel (AID 1159580);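 also: tested at 20 µM; growth read once vehicle control cultures reached saturation at 30 °C; 1 = growth at the plate median or of vehicle wells; lower values mean less growth of the strain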
Settings: S. cerevisiae deletion strains, growth OD

Measured: normalized growth

CCN1CCC[C@H]1CNC(=O)c1c(OC)ccc(I)c1O
inactive: locus YAL040C, strain CLN3, active compounds read low 1.01 | locus YCL061C, strain MRC1 (second series), active compounds read low 1 | locus YDR150W, strain NUM1, active compounds read low 0.986 | locus YDR363W, strain ESC2, active compounds read low 1.01 | locus YER002W, strain NOP16, active compounds read low 0.996 | locus YGR229C, strain SMI1, active compounds read low 0.92 | locus YJR075W, strain HOC1, active compounds read low 0.984 | locus YMR307W, strain GAS1, active compounds read low 1 | locus YNL175C, strain NOP13, active compounds read low 1 | locus YNL197C, strain WHI3, active compounds read low 1.02 | locus YNL224C, strain SQS1, active compounds read low 1.01 | locus YNL322C, strain KRE1, active compounds read low 0.996 | locus YOR083W, strain WHI5 (second series), active compounds read low 0.974 | locus YPL055C, strain LGE1, active compounds read low 0.972 | locus YPL241C, strain CIN2, active compounds read low 0.998
